PrPC TRFRET = cell surface PrPC inhibition, primary TR-FRET screen; P04156; TR-FRET read-out; inhibition, % at 13.8 µM; hit rate 0.43% among 370,000; AID 720596; in the data active = inhibition above about 24%; also: 0% = median of the test wells and 100% = reference compound wells
BJeLR viability = BJeLR cell viability loss | inhibition, % (no concentration beside the values) | hit rate 0.17% among 300,000 | BJeLR (HRASV12) viability, CellTiter-Glo ATP luminescence, 48 h; in the data active = inhibition above about 50%
RecA splice inh = blocks M. tuberculosis RecA intein splicing. inhibition, % (concentration not given with the values). AID 2221. cell-free RecA intein splicing, fluorescence. hit rate 0.75% among 290,000; in the data active = inhibition above about 30%;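 also: 0% = vehicle wells and 100% = reference inhibitor control wells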
Mtb FBA inh = Mtb fructose-bisphosphate aldolase inhibition | P9WQA3 | purified M. tuberculosis FBA, fluorescence read-out | inhibition, % at 1 µM | hit rate 2.3% among 360,000; in the data active = inhibition above about 27%;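 also: 0% = vehicle and 100% = reference inhibitor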
GDH-TPI counter = counter-screen for M. tuberculosis FBA inhibitors: GDH-TPI coupled enzymes. GDH-TPI coupled enzyme counterscreen, NADH absorbance. inhibition, % at 4.8 µM. hit rate 1.2% among 360,000; in the data active = inhibition above about 30%;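 also: 0% = DMSO wells and 100% = wells lacking the enzyme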
GFP chromo cs = counter-screen: blocks GFP chromophore formation | shares compounds with RecA splice inh | hit rate 83% among 2,100 | EC50, µM | cell-free GFP chromophore formation, fluorescence; call rule not given here
An asterisk follows results filed as active; x = no result given. Hits are enriched below; roughly 4.2% of the tested compounds scored in any of these assays.

SMILES	PrPC TRFRET	BJeLR viability	RecA splice inh	Mtb FBA inh	GDH-TPI counter	GFP chromo cs
Oc1ccc(/C=N/Nc2ccc(C(F)(F)F)cn2)cc1	14	10	-3	-2	19	x
CCc1ccccc1-c1cc(C(C)=O)c2n(c1=O)CCC2	-7	x	x	x	x	x
CCN1CCN(C(=O)c2cc(-c3cccnc3)nc3ccc(Br)cc23)CC1	5	1	-1	-3	-2	x
CCOP(=O)(OCC)c1nc(-c2cccc([N+](=O)[O-])c2)oc1N1CCCCC1	-11	-4	-1	4	8	x
Cc1[nH]n(-c2ccccc2)c(=O)c1C(C[N+](=O)[O-])c1ccccc1Cl (stereo not given)	5	0	75*	0	-2	15*
O=C(Nc1ncc(Cc2ccccc2)s1)c1cccs1	16	-6	2	2	3	x
CC1=C(C)/C(=N/OC(=O)c2cccc([N+](=O)[O-])c2)C=CC1=O	x	-6	47*	-10	25	>38
COC(=O)C[C@H]1CC[C@@H]2[C@H](COc3ccc(NC(=O)c4cccc(Cl)c4)cc3C(=O)N2C)O1	-9	x	x	x	x	x
Cc1cccc(NC2=C(NC(=O)c3ccccc3)C(=O)c3ccccc3C2=O)c1	-48	-3	72*	-5	8	6.5*
CCSc1nc(-c2cccs2)nc2ccccc12	6	17	3	1	0	x
Cc1cccc(C)c1NC(=O)COc1ccc2c(C)c(Cc3ccccc3)c(=O)oc2c1C	-6	-1	0	1	0	x
CC(=O)c1cccc2c(O)c(C3=Nc4ccccc4C3=O)[nH]c12	-4	8	41*	6	21	4.6*
COc1c2c(cc3c1c(=O)c1ccccc1n3C)OCO2	-5	x	x	x	x	x
O=C(c1c[nH]c(C(=O)C(Cl)(Cl)Cl)c1)c1ccc(F)cc1Cl	6	8	54*	10	5	23*
COc1ccc(C(N)c2nccc3cc(OC)c(OC)cc23)cc1OC (stereo not given)	x	1	92*	6	27	>38
CC(=O)N1CCC2(CC1)C(C#N)=C(N)Oc1n[nH]c(CSc3ccc(C)cc3)c12	-7	5	74*	3	8	23*
O=S(=O)(c1ccccc1)N1N=C(c2ccc(Cl)cc2)CC1c1ccco1 (stereo not given)	10	x	x	-2	-6	x
CC1(C)Cc2[nH]c(=O)c(C#N)cc2CS1	11	2	-2	11	9	x
O=C(N/N=C/C=C/c1ccco1)c1cnccn1	3	0	7	-4	16	x
CC(C)(C)c1ccc(/C=C(\c2nc3ccccc3[nH]2)S(=O)(=O)c2ccccc2)cc1	x	-1	82*	-4	3	6.6*
O=S(=O)(c1ccccc1Br)N(Cc1cn(Cc2ccccc2)nn1)C1CC1	0	x	x	x	x	x
O=C1CCC[C@H]2Cc3nc4cccc(Cl)c4cc3C[C@]23CCCN13	-9	x	x	x	x	x
CN(C)/C=C/C(=O)c1ccc2noc(-c3ccc(F)cc3)c2c1	3	-3	31*	-3	15	>38
O=C(N/N=C1\C/C(=N\NC(=O)c2ccncc2)c2ccccc21)c1ccncc1	-22	-11	95*	-2	-3	1.2*
O=C(NCc1ccco1)/C(=C\c1ccco1)NC(=O)c1ccco1	0	7	3	-2	8	x
c1ccc(CNc2nc(NCc3ccccc3)c3ccccc3n2)cc1	x	7	60*	7	-5	23*
COc1cc(Br)c(C(=O)c2nccc3cc(OC)c(OC)cc23)cc1OC	-14	17	84*	-1	12	0.75*
O=c1c(Cl)nc2cc(Cl)ccc2n1CCNc1ncc(C(F)(F)F)cc1Cl	x	88*	67*	-1	5	0.31*
N=c1c2c(-c3ccccc3)c(-c3ccccc3)n(Cc3ccco3)c2ncn1Cc1ccco1	-9	15	47*	6	-4	14*

Assay outcomes (PubChem BioAssay)
